Source: PubChem BioAssay
The list is not random: actives were taken first. Their share in the collection is about 14%.
Pf growth 48h – P. falciparum growth inhibition at 48 hours (one generation) | P. falciparum luciferase growth in erythrocytes, 48 h | Potency, µM (highest dose often 28.7 µM), for the others: top-dose activity change, negative = inhibition, actives largely listed as inhibitors | 5.9% of 310,000 active | AID 504832; also: potency is read from the fitted curve at half-maximal effect
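A one-generation exposure of luciferase-tagged malaria parasites in RPMI 1640/Albumax erythrocyte culture, 37 C and 5% CO2. Inhibition is inferred from decreased luminescence after adding detection reagent.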
LASV entry inh – blocks Lassa virus binding to or entry into cells; Lassa virus pseudotype entry inhibition, cell reporter; Potency, µM (doses to about 37.9 µM), inactives show at the top dose activity change, negative = inhibition, hits mostly inhibitors; 1.2% of 300,000 active; AID 540256; calls by dose curve; tested in HEK293 cells; also: potency is read from the fitted curve at half-maximal effect; nearly all actives have a fitted effect of over 50% in size
HCV inh – HCV inhibition; Huh7.5.1 HCVcc-Cre infection, luciferase reporter, 44 h; Potency, µM (highest dose often 41.8 µM), for inactives: top-dose activity change, negative = inhibition, actives largely listed as inhibitors; 3.4% of 340,000 active; AID 651820; also: potency is read from the fitted curve at half-maximal effect
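Whole-lifecycle infectious HCVcc-Cre system; cells 1,000/well, compound then virus (~0.5 moi) added 4 h after plating, 44 h culture. Luciferase read 15 sec following 15 min substrate incubation, room temp.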
MARV entry inh – Marburg virus entry inhibition | Potency, µM (doses to about 37.8 µM), for the others: top-dose activity change, negative = inhibition, most hits filed as inhibitors | AID 540276 | 1.8% of 300,000 active | Marburg virus pseudotyped entry inhibition, cell reporter; calls by dose curve; tested in HEK293 cells; also: potency is read from the fitted curve at half-maximal effect
Pf growth 96h – P. falciparum growth inhibition at 96 hours; Potency, µM (highest dose often 28.7 µM), for the others: at the top dose activity change, negative = inhibition, most hits filed as inhibitors; AID 504834; P. falciparum luciferase reporter growth, 96 h; 6.9% of 320,000 active; also: potency is read from the fitted curve at half-maximal effect
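96 h incubation, 37 C, 5% CO2, of luciferase-reporter P. falciparum-infected RBCs (2% hematocrit, 0.05% parasitemia final) with test compounds; endpoint luminescence.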
HCMV antiviral – blocks human cytomegalovirus replication; HFF cells, HCMV-luciferase reporter, 72 h; hits give low values; activity change, negative = inhibition, % at 57.5 µM; 4.5% of 410,000 active; in the data active = activity change below about -60%; inconclusive = no clear call, values can overlap the other calls; inactive = above about -39%
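HFF cells seeded 16 h at 37C, treated with compounds, infected with luciferase-reporter HCMV at MOI 1 PFU/cell; luciferase read at 72 h post infection, normalized to buffer-only and Salinomycin controls.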
An asterisk follows results filed as active; [ ] = remark or other dose. Unless noted, calls follow the shape of the dose curve; as a rule, active = well fitted inhibition curve with a large enough effect; inconclusive = small, poorly fitted or top-dose-only effect, or another doubt; inactive = no such curve, though single readings can be large or run the other way. % is scaled to controls: 0 for no effect and ±100 for the full control effect.

For Cc1cc(Oc2ccccc2)nc(SCC(=O)Nc2ccc(Cl)c(Cl)c2)n1 the results were LASV entry inh -14.6%, HCV inh inconclusive, MARV entry inh inconclusive, Pf growth 96h 13.1µM* and HCMV antiviral -24.5.
For CCOC(=O)CNC(=S)N(Cc1ccccc1F)C1CCCCC1 the results were Pf growth 48h inconclusive, LASV entry inh -26.2%, HCV inh 11.1%, MARV entry inh inconclusive, Pf growth 96h 212.7% and HCMV antiviral -7.1.
Screening CC1CCCCN1C(=O)CSc1nc2ccccc2nc1Cc1ccccc1 (stereo not drawn) returned LASV entry inh inconclusive and HCMV antiviral -71.8*.
For COc1ccc(CCN(Cc2ccccn2)C(=S)Nc2cccc(C)c2)cc1OC the results were Pf growth 48h 11.7µM*, LASV entry inh 10.8%, HCV inh 26.0%, MARV entry inh -3.6%, Pf growth 96h -24.0% and HCMV antiviral -30.7.
Screening COc1ccc(CCNC(=O)CCn2c(=O)c3ccccc3n(CC(=O)Nc3cccc(C)c3)c2=O)cc1OC returned LASV entry inh 27.5%[46.1 µM], MARV entry inh -8.4%[46.1 µM] and HCMV antiviral -1.7.
`CC(Sc1nc(-c2ccccc2)cc(C(F)(F)F)n1)C(=O)NCc1ccco1` (stereo not drawn) gave Pf growth 48h inconclusive, LASV entry inh -8.5%, HCV inh 11.2µM*, MARV entry inh inconclusive and HCMV antiviral -38.1.
`COc1ccc(NC(=O)CCCS(=O)(=O)c2nc(-c3ccc(OC)c(OC)c3)cc(C(F)(F)F)n2)cc1OC` gave LASV entry inh inconclusive, MARV entry inh inconclusive and HCMV antiviral -99.8*.
`Cc1nc(NC(=O)c2ccccc2)sc1-c1csc(NCCc2ccccc2)n1` gave LASV entry inh -3.9%, HCV inh 10µM*, MARV entry inh inconclusive, Pf growth 96h 4.15µM* and HCMV antiviral inconclusive.
Screening O=C(CSc1nnc(Cn2nnc3ccccc32)o1)N(Cc1ccc(Cl)cc1)c1ccccc1 returned Pf growth 48h 10.4µM*, LASV entry inh inconclusive, HCV inh 6.31µM*, MARV entry inh 6.31µM* and HCMV antiviral -2.2.
Screening O=C(Oc1ccccc1N1C(=O)CCC1=O)c1ccco1 returned Pf growth 48h -9.5%, LASV entry inh 4.0%, HCV inh 17.6%, MARV entry inh 24.6%, Pf growth 96h 9.28µM* and HCMV antiviral 29.4.
For CC(C)C(=O)NC(c1ccccc1Cl)c1c(O)ccc2ccccc12 (stereo not drawn) the results were Pf growth 48h 9.28µM*, LASV entry inh inconclusive, HCV inh -10.7%, MARV entry inh -28.2%, Pf growth 96h 4.65µM* and HCMV antiviral 0.3.
`Cc1cc(NC(=O)CCS(=O)(=O)c2nc(-c3ccccc3)cc(C(F)(F)F)n2)no1` gave Pf growth 48h 0.1%, LASV entry inh inconclusive, HCV inh 10µM*, MARV entry inh inconclusive, Pf growth 96h -18.1% and HCMV antiviral -104.2*.
Screening c1ccc2c(c1)ncn2CCCCOc1ccc2c(c1)CCC2 returned LASV entry inh 7.7%, HCV inh inconclusive, MARV entry inh -18.8%, Pf growth 96h 5.86µM* and HCMV antiviral 10.6.
O=C(NC1CCCC1)c1ccc2c(c1)N(Cc1ccccc1)CCS2 was read as Pf growth 48h inconclusive, HCV inh inconclusive, Pf growth 96h 10.4µM* and HCMV antiviral -7.9.
Screening O=C1/C(=C\c2ccco2)SC(=S)N1c1ccccc1 returned Pf growth 48h 37.9%, LASV entry inh 0.1%, HCV inh -20.8%, MARV entry inh inconclusive, Pf growth 96h 35.8% and HCMV antiviral -10.6.
COc1cc(C2c3cc4c(cc3OC(N3CCCCC3)C2C)OCO4)cc(OC)c1O (stereo not drawn) was read as LASV entry inh inconclusive, HCV inh -15.6%, MARV entry inh -24.5% and HCMV antiviral -5.0.
N/C(=N\OC(=O)c1ccc(Cl)cc1Cl)c1ccccn1 was read as Pf growth 48h -18.4%, LASV entry inh 5.17µM*, HCV inh 6.6%, MARV entry inh 3.66µM*, Pf growth 96h 2.0% and HCMV antiviral -61.3*.
`O=C(NC1CN2CCC1CC2)c1ccc(-c2ccc([N+](=O)[O-])cc2)o1` (stereo not drawn) gave Pf growth 48h 1.65µM*, LASV entry inh 3.3%, HCV inh inconclusive, MARV entry inh inconclusive, Pf growth 96h inconclusive and HCMV antiviral -8.1.
For CCc1nc2ccc(C(=O)NCCOc3ccc(OC)cc3)cn2c1N(C)C(=O)Cc1ccccc1 the results were HCMV antiviral -32.4.
For C/C(=N\Nc1cc(N2CCOCC2)ncn1)c1cccc([N+](=O)[O-])c1 the results were Pf growth 48h -10.1%, HCV inh -0.2%, Pf growth 96h 28.9% and HCMV antiviral -3.8.
`Cc1ccc(N(C(=O)c2snc(C(N)=O)c2N)C(C(=O)NC2CCCC2)c2ccco2)cc1` (stereo not drawn) gave Pf growth 48h 13.1µM*, LASV entry inh inconclusive, HCV inh -21.0%, MARV entry inh inconclusive, Pf growth 96h 15.2% and HCMV antiviral -71.3*.
For OC(c1ccc2ccccc2c1)c1ncc(-c2cccc3ccccc23)[nH]1 (stereo not drawn) the results were HCMV antiviral 19.7.
For CCOC(=O)CNC(=S)N(Cc1cccs1)C1CCCCC1 the results were Pf growth 48h 16.9%, LASV entry inh -1.4%, HCV inh 1.3%, MARV entry inh -3.0%, Pf growth 96h 7.38µM* and HCMV antiviral -31.9.
For NC(=O)c1nsc(C(=O)N(c2ccccc2)C(C(=O)NCC2CCCO2)c2ccc3ncccc3c2)c1N (stereo not drawn) the results were Pf growth 48h 11.7µM*, HCV inh -14.4%, MARV entry inh 3.5%[46.1 µM], Pf growth 96h inconclusive and HCMV antiviral -37.2.
CCCCNC(=S)N1CCn2cccc2C1c1cccnc1 (stereo not drawn) was read as Pf growth 48h inconclusive, LASV entry inh -4.6%, HCV inh 11.6%, MARV entry inh 1.1%, Pf growth 96h 45.3% and HCMV antiviral -21.1.
CC(NCc1ccc(Cl)cc1)C(O)c1ccccc1 (stereo not drawn) was read as Pf growth 48h 2.62µM*, LASV entry inh 21.7%, HCV inh 1.5%, MARV entry inh inconclusive, Pf growth 96h 3.7µM* and HCMV antiviral -6.7.
`Cc1cccc2c1N(Cc1ccccc1OCCC(C)C)C(=O)C2=O` gave LASV entry inh inconclusive, MARV entry inh inconclusive and HCMV antiviral -93.2*.
`Cc1ccc(S(=O)(=O)NNC(=O)c2ccncc2)cc1[N+](=O)[O-]` gave Pf growth 48h -5.5%, LASV entry inh 9.8%, HCV inh 12.5%, MARV entry inh 6.5%, Pf growth 96h 1.85µM* and HCMV antiviral 0.1.
